Results reported in the antibiotic and cytotoxicity screens of Wong et al. (2023).
Out of some 39,000 compounds screened, about 500 (1.3%) were called active. The full list was thinned out, with actives kept by preference.

tested on: S. aureus RN4220; test: growth inhibition call (relative growth <= 0.2); settings: 50 µM

SMILES	growth inhibition call
O=C(C[C@H]1CC[C@@H]2[C@H](COC[C@H](O)CN2C(=O)Nc2cccc(Cl)c2)O1)NCCCN1CCOCC1	inactive
CCCNC(=O)N1C[C@H](O)COC[C@@H]2O[C@H](CC(=O)N3CCN(C)CC3)CC[C@H]21	inactive
C[C@H](CO)N1C[C@H](C)[C@H](CN(C)Cc2ccc(Cl)c(Cl)c2)Oc2ccc(NC(=O)Nc3ccc(F)cc3)cc2CC1=O	inactive
C[C@@H]1CCCCO[C@H](CN(C)C(=O)Nc2ccc(C(F)(F)F)cc2)[C@@H](C)CN([C@H](C)CO)C(=O)c2cc(NS(=O)(=O)c3cn(C)cn3)ccc2O1	inactive
Cc1ccc(S(=O)(=O)N(C)C[C@@H]2OCCCC[C@H](C)Oc3ccc(NC(=O)C4CCCCC4)cc3C(=O)N([C@@H](C)CO)C[C@@H]2C)cc1	inactive
C=CC1=C(C(=O)O)N2C(=O)[C@@H](NC(=O)/C(=N/O)c3csc(N)n3)[C@H]2SC1	active
COc1ccc2[nH]c(=O)[nH]c(=O)c2c1	active
COc1ccccc1CNC(=O)C[C@@H]1CC[C@H]2[C@@H](COC[C@@H](O)CN2C(=O)Nc2ccc(Cl)cc2)O1	inactive
COC(=O)C1=CC(CCCO)=C[C@@H](c2cccs2)N(Cc2cccc(OC(F)(F)F)c2)C=C1C(=O)OC	active
CN1CCN(CC#N)C(=O)C12CCN([C@H]1CCOC1)CC2	inactive
C[C@@H]1CN([C@H](C)CO)C(=O)c2cccc(NS(=O)(=O)c3cn(C)cn3)c2O[C@H]1CN(C)C(=O)NC1CCCCC1	inactive
C[C@@H]1CN([C@@H](C)CO)C(=O)c2c(c3ccccc3n2C)-c2ccccc2CO[C@@H]1CN(C)Cc1cccc(C(F)(F)F)c1	inactive
CC1(C)SC2C(NC(=O)C(C(=O)[O-])c3ccccc3)C(=O)N2C1C(=O)[O-].[Na+].[Na+] (stereo not drawn)	active
NCC[S@@](=O)c1c(-c2ccc(F)cc2)[nH]c2ccccc12	inactive
Cc1ccc(S(=O)(=O)N(c2cccc(-n3cc(CCC(=O)NO)nn3)c2)S(=O)(=O)c2ccc(C)cc2)cc1	active
CN(C)c1ccc(O)c2c1C[C@@H]1C[C@@H]3[C@@H](N(C)C)C(=O)C(C(N)=O)=C(O)[C@]3(O)C(=O)[C@H]1C2=O	inactive
C[C@@H]1CCCCO[C@@H](CN(C)CC2CC2)[C@@H](C)CN([C@H](C)CO)C(=O)c2cc(NC(=O)Nc3ccc(C(F)(F)F)cc3)ccc2O1	inactive
CC[C@@H]1OC(=O)[C@@H](C)[C@H](O[C@H]2C[C@@](C)(OC)[C@@H](O)[C@H](C)O2)[C@@H](C)[C@H](O)[C@@](C)(O[C@@H]2O[C@H](C)C[C@H](N(C)C)[C@H]2O)C[C@H](C)C(=O)[C@@H](C)[C@H](O)[C@@]1(C)O	active
C[C@H]1CN([C@@H](C)CO)C(=O)CCCn2nncc2CO[C@@H]1CN(C)S(=O)(=O)c1ccc2c(c1)OCCCO2	inactive

SMILES	growth inhibition call
CC(=O)N1[C@H](CO)[C@H](c2ccccc2)[C@H]1CNC(=O)CN1CCOCC1	inactive
CO/N=C(\C(=O)N[C@@H]1C(=O)N2C(C(=O)O[C@@H](C)OC(C)=O)=C(COC(N)=O)CS[C@H]12)c1ccco1	inactive
COc1ccc(C2=N[C@H](c3ccc(Cl)cc3)[C@H](c3ccc(Cl)cc3)N2C(=O)N2CCNC(=O)C2)c(OC(C)C)c1	inactive
CC(=O)C1C(=O)C=C(C)OC1=O (stereo not drawn)	inactive
COc1ccc(NC(=O)N(C)C[C@@H]2OCCCC[C@H](C)Oc3ccc(NS(=O)(=O)c4ccc(Cl)cc4)cc3C(=O)N([C@H](C)CO)C[C@H]2C)cc1	inactive
Cc1nn(C)c(COc2ccc(N3CCN(S(=O)(=O)N(C)C)CC3)cc2)c1-c1cccc2c(CCCOc3cccc4ccccc34)c(C(=O)O)n(CCN3CCNCC3)c12	inactive
CCC(=O)OC1C(OC2C(C)C(OC3CC(C)(OC)C(O)C(C)O3)C(C)C(=O)OC(CC)C(C)(O)C(O)C(C)C(=O)C(C)CC2(C)O)OC(C)CC1N(C)C.CCCCCCCCCCCCOS(=O)(=O)O (stereo not drawn)	inactive
NC[C@H]1O[C@H](O[C@H]2[C@H](O[C@@H]3O[C@H](CO)[C@@H](O)[C@H]3O)[C@@H](O)[C@H](N)C[C@@H]2N)[C@H](N)[C@@H](O)[C@@H]1O	inactive
Cc1cccnc1[C@@H](NC(=O)C1CCN(Cc2ccc(Cl)c(Cl)c2)CC1)c1ccc(Cl)cc1	inactive
COCCOC(=O)N1C(=O)[C@@]2(c3cc(C#Cc4ccc(OC)cc4)ccc31)[C@H](C(=O)N1CCN(c3ncccn3)CC1)[C@H]1C(=O)O[C@H](c3ccccc3)[C@H](c3ccccc3)N1[C@@H]2c1ccc(OCCO)cc1	inactive
O=C(C[C@@H]1CC[C@H](NC(=O)CN2CCOCC2)[C@@H](CO)O1)NCCc1ccccc1	inactive
CC(C)NC(=O)Nc1ccc2c(c1)C(=O)N([C@H](C)CO)C[C@H](C)[C@H](CN(C)Cc1ccc(C(=O)O)cc1)O2	inactive
O=C(Cn1cnnn1)NC1C(=O)N2C(C(=O)O)=C(CSc3nncs3)CSC12 (stereo not drawn)	active
CC(C)NC(=O)Nc1ccc2c(c1)CC(=O)N([C@@H](C)CO)C[C@@H](C)[C@@H](CN(C)S(=O)(=O)c1ccc(F)cc1)O2	inactive
C[C@@H]1CN([C@H](C)CO)S(=O)(=O)c2ccc(-c3ccncc3)cc2O[C@H]1CN(C)C(=O)c1ccc2c(c1)OCO2	inactive
CN1C(=O)c2cc(NC(=O)Nc3ccccc3F)ccc2OC[C@H]2O[C@@H](CC(=O)NCc3ccc(-c4ccccc4)cc3)CC[C@H]21	inactive
COc1ccc2c3c([nH]c2c1)[C@@H](CO)N(C[C@]13CCN(CC1)CC1CCCC1)C(=O)Nc1cccc(c1)F	inactive
CN(C)CCOc1ccc(C(=C(CCCl)c2ccccc2)c2ccccc2)cc1.O=C(O)CC(O)(CC(=O)O)C(=O)O	active
Cc1noc(C)c1S(=O)(=O)N(C)C[C@@H]1OCCCC[C@@H](C)Oc2ccc(NS(=O)(=O)c3cn(C)cn3)cc2C(=O)N([C@@H](C)CO)C[C@H]1C	inactive
